This passage reports INHIBITION results from ChEMBL document CHEMBL4513216, “Probing the Open Global Health Chemical Diversity Library for Multistage-Active Starting Points for Next-Generation Antimalarials” (ACS Infect Dis, 2020).

Among all 69,000 compounds or so, about 8,600 (12%) showed an effect of 50% or more. Only a selection was taken, and strong results are over-represented in it overall.

The subject of the assay is Plasmodium berghei. As to the kind of experiment: Screen against P. berghei liver stage (PbLuc), transformed with Luciferase, at 10uM. Format: functional, HepG2. As to conditions: tested at 10 uM.
`CC(C)OC(=O)N1C[C@@H]2CC[C@H]1CN(C(=O)c1ccccc1)C2`: the INHIBITION is on record as -63.6%.
For the compound `Cc1nn(C)cc1CN(C)C(=O)c1cccnc1`, the INHIBITION is -13.6%.
For the compound `c1ccc(OCc2nnc3n2CCN(CC2CCOCC2)C3)nc1`, the INHIBITION is 43.2%.
With `COCCN1CCC12CCN(C(=O)c1ccsc1)CC2`, the INHIBITION is -20.8%.
The figure for `Cc1csc(C(C#N)C(=O)Nc2ccccc2)n1` (stereo not given) is 8.08%.
Consider `COCCN1CCC(C(=O)N(C)Cc2cccc(Cl)c2)C1` (stereo not given), for which the INHIBITION is reported as 13.9%.
Regarding `Cc1cnn(CCCn2ncc(N3CCC(CN)C3)cc2=O)c1` (stereo not given), the INHIBITION came out at 66.5%.
In the case of `NC(=O)c1ccnc(N2CCCC(CO)(Cc3ccc(F)cc3)C2)c1` (stereo not given) it was 43.5%; in that of `CC(C)N(CCS(C)(=O)=O)Cc1csc(Cc2ccc(Cl)cc2)n1`, 35%.
The figure for `O=C(NCCSc1ccccc1)[C@H]1CNC[C@@H](C(=O)N2CCOCC2)C1` is -1.09%.
The figure for `CCOC(=O)CNC(=O)C1OC(c2ccccc2)=NN1C(C)=O` (stereo not given) is -19.1%.
On to `Cc1nc(CN(C)C2CCN(CCc3ccc4c(c3)CCO4)C2)no1` (stereo not given), for which the INHIBITION is -8.11%.
The figure for `Cc1cc(C)c(CNC(=O)N2CCCC2c2ccc(F)cc2)c(=O)[nH]1` (stereo not given) is 34.7%; for `O=C(Nc1cccc(CN2CCOC2=O)c1)N1CCCCCC1` it is -4.12%; for `CN1C(=O)CC2(CCN(S(=O)(=O)C3CC3)CC2)c2ccccc21` it is 55.6%.
In the case of `CCc1ccccc1Nc1noc2c1CN(C(=O)c1ccn(C)n1)CC2`, the INHIBITION was -3.35%.
The figure for `O=C1CCNc2cc3c(cc2CN1Cc1ccco1)OCO3` is 4.82%; for `Cc1cn2c(n1)CCC(NC(=O)c1[nH]ncc1Br)C2` (stereo not given) it is 40%.
In the case of `O=C(NCc1cccs1)[C@H]1CC[C@@H]2[C@@H](CCN2C2CCC2)O1` it was -4.88%.
Regarding `Cc1cnn(CC2CCCN2C(=O)c2n[nH]c(=O)c3ccccc23)c1` (stereo not given), the INHIBITION was determined as -4.16%.
For `CSc1cc2c(cc1NC(=O)NCCn1ccnc1)OCCO2`, the INHIBITION is recorded as 64.6%.
Take `O=C(CC1CCCCC1)NC1CCCCNC1=O` (stereo not given): the INHIBITION is given as -65.3%.
Take `Cc1cc(C(=O)N(CC2CCCO2)c2ccncc2)c(C)o1` (stereo not given): the INHIBITION is reported as 26.4%.
In the case of `O=C(NC1CCCC1)c1cc(C2CCCNC2)n[nH]1` (stereo not given), the INHIBITION is recorded as 9.98%.
In the case of `CCCNC(=O)Cn1c(-n2nc(C)cc2C)nc(CCC)cc1=O` it was 54.2%.
The figure for `COc1cccc(CNCc2c(C)nc3sc(C)cn23)c1OC` is 66.4%.
Turning to `COCCn1ccc2c(cnc3nc(SC)nn32)c1=O`, the INHIBITION worked out at 38.4%.
For `CC(=O)N[C@@H]1CN(Cc2ccc(F)cc2F)C[C@H]1c1ccc(C)o1`, the INHIBITION was -14.1%.
In the case of `Cc1cc(C)nc(C2CCCN2S(=O)(=O)N2CCOCC2)n1` (stereo not given) it was 43.4%; in that of `Cc1cc(C)n(CCCN(C)C(=O)CN2CC3(CCNCC3)OC2=O)n1`, 25.8%.
The figure for `CNC(=O)[C@H]1C[C@H]2OCC[C@H]2N(Cc2cccc3ccccc23)C1` is -6.32%; for `COc1ccc2cc(NC(=O)CCNc3nc(C)cc(C)n3)cnc2c1` it is 73%.
The figure for `COc1ccccc1OCCN(C)Cc1c(C2CC2)[nH]c2ncccc12` is 10.7%.
`CN(C)S(=O)(=O)N1CCCC(c2cccc(Cc3ccccc3)n2)C1` (stereo not given): the INHIBITION is recorded as 84%.
In the case of `CC1CCC(C(=O)N2CCC(n3cc(C4(O)CCCC4)nn3)CC2)CC1` (stereo not given) it was 47.4%; in that of `CCOc1ccccc1C(CC(=O)Nc1ccncc1)NC(C)=O` (stereo not given), 26.9%; in that of `COCCN1CCO[C@@H]2CN(Cc3ccc(C)o3)C[C@@H]2C1`, -0.554%.
Turning to `CN1CC2(CCN(C(=O)c3cccc(-n4cccn4)c3)CC2)OC1=O`, the INHIBITION was 12%.
With `O=C(O)c1cc(-c2ccccc2)ns1`, the INHIBITION worked out at 45.9%.
Consider `Cc1cc(F)ccc1CNCCn1cccn1`, for which the INHIBITION was 30.1%.
The figure for `Cn1nc2c(cc1=O)CN(CC(=O)Nc1nccs1)CC2` is 13.3%.
The figure for `COc1ccc(OC)c(-c2nc(CN(C)Cc3noc(C)n3)c(C)o2)c1` is 31.1%; for `Cc1cccc(C)c1NC(=O)c1n[nH]c(-n2cnnc2)n1` it is 19.6%; for `CCN(CC)Cc1ccc(C(=O)N2CCCC2c2cnn(C)c2)o1` (stereo not given) it is 57%.
In the case of `O=C(c1ccc(-c2cccc3c2CCNC3)o1)N1CCOCC1` it was 39.1%; in that of `CN(C)S(=O)(=O)c1ccc2c(c1)N(Cc1nccn1C)CC2`, 37.1%.
For the compound `O=c1cccnn1CC1CN(CC2CCCC2)Cc2nccn2C1` (stereo not given), the INHIBITION stood at -23.1%.
Regarding `O=C(c1cc[nH]n1)N1CCN(C(c2ccccc2)C(F)(F)F)CC1` (stereo not given), the INHIBITION amounted to 17.1%.
In the case of `CCN1CCCC1CNC(=O)CCSc1ccc2c(c1)OCCO2` (stereo not given) it was 38.5%.
In the case of `N#Cc1cccc(N2CC3(CCN(C(=O)C4CC=CC4)C3)CC2=O)c1` (stereo not given) it was 13.6%.
In the case of `COc1ccc(CN2CCC3(CC2)CN(c2ccccn2)CCO3)cc1` it was 26.4%; in that of `CN1CCOC(CNC(=O)CCCOc2ccccc2F)C1` (stereo not given), 52%.
With `CN(C)S(=O)(=O)c1csc(C(=O)N2CCC(C(N)=O)CC2)c1`, the INHIBITION is 60.1%.
Consider `CCN(c1ccc(C(=O)N2CCCC2c2cnn(C)c2)cn1)C(C)C` (stereo not given), for which the INHIBITION is recorded as 48.4%.
For the compound `COCc1nn(C(C)C)c2c1CCN(Cc1ccsc1)C2`, the INHIBITION was -21.1%.
